# Laboratory results reported in PubChem BioAssay (NCATS).
# Inconclusive results are not listed. Values without a mark were called inactive. Calls of active or inactive are those of the source. Calls come from the whole dose curve; as a rule, active = well fitted inhibition curve with a large enough effect; inconclusive = small, poorly fitted or top-dose-only effect; inactive = flat fitted curve, though single readings scatter. Where a SMILES comes first, the peptide text is derived from it.
# Legend:
# Assay in all cases: Cytotoxic Profiling of Annotated Libraries Using Quantitative High-Throughput Screening (AID 1296008); note: nearly all actives have a fitted effect of over 60% in size
# Conditions in all cases: Five cell lines viability, CellTiter-Glo ATP luminescence, 48-72 h; max response: hits give low values
# [1] = tested on: CRL-7250
# Procedure, shortened: (§1)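 Cells exposed to compounds for 48 or 72 hr at 37 degrees Celsius. Viability read as ATP-coupled luminescence with CellTiter-Glo after 10 min at room temperature.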
# [2] = tested on: HEK293
# Procedure, shortened: as §1
# [3] = tested on: HaCat
# Procedure, shortened: as §1
# [4] = tested on: KB-3-1
# Procedure, shortened: as §1
# [5] = tested on: NIH3T3
# Procedure, shortened: as §1
# % is set by controls: 0 for no effect and ±100 for the full control effect; potency is the fitted concentration of half-maximal effect.
smiles,measurement,setting,value
Cc1c(Cc2ccc3ccccc3n2)c2cc(F)ccc2n1CC(=O)O,max response,[1],-9.45%
same,max response,[2],0.378%
same,outcome,[3],inactive
same,max response,[4],7.66%
same,outcome,[5],inactive
CC(C)N(CCCNC(=O)Nc1ccc(C(C)(C)C)cc1)C[C@H]1O[C@@H](n2ccc3c(N)ncnc32)[C@H](O)[C@@H]1O,max response,[1],1.45%
same,max response,[2],-23.8%
same,outcome,[3],inactive
same,max response,[4],-3.09%
same,max response,[5],-13.2%
COc1ccc(C(=O)NCc2cc(C(C)C)no2)cc1OC1CCN(C)CC1,max response,[1],-1.84%
same,max response,[2],-4.29%
same,max response,[3],4.96%
same,max response,[4],-1.9%
same,outcome,[5],inactive
CC(=O)N[C@H](Cc1c[nH]c2ccccc12)C(=O)OCc1cc(C(F)(F)F)cc(C(F)(F)F)c1,max response,[1],-4.46%
same,max response,[2],-2.25%
same,outcome,[3],inactive
same,outcome,[4],inactive
same,outcome,[5],inactive
COC(=O)C1=CO[C@@H](O[C@@H]2O[C@H](CO)[C@@H](O)[C@H](O)[C@H]2O)[C@@H]2[C@@H](C(=O)O)CC[C@H]12,max response,[1],-20%
same,max response,[2],-0.168%
same,outcome,[3],inactive
same,max response,[4],3.46%
same,max response,[5],0.607%
Cc1cc(-c2nncc3c(C(C)(C)C)c(OCc4ncnn4C)nn23)no1,outcome,[1],inactive
same,max response,[2],-4.36%
same,outcome,[3],inactive
same,max response,[4],6.49%
same,max response,[5],1.34%
COc1cccc(C)c1C(=O)O[C@@H]1C[C@H](O[C@H]2[C@H](O)C[C@H](O[C@@H]3CCC[C@H]4[C@H]3C=C[C@@H]3CCCC/C=C/[C@H]5C=C(C(=O)O)[C@@H](C)C[C@@]56OC(=O)C(=C6O)OC(=O)[C@@]34C)O[C@@H]2C)O[C@H](C)[C@H]1O,max response,[1],-2.06%
same,max response,[2],-11.9%
same,outcome,[3],inactive
same,max response,[4],6.21%
same,outcome,[5],inactive
CC1(C)CC[C@]2(C(=O)O)CC[C@]3(C)C(=CCC4[C@@]5(C)CC[C@H](O[C@@H]6O[C@H](C(=O)O)[C@@H](O)[C@H](O)[C@H]6O)C(C)(C)C5CC[C@]43C)C2C1 (stereo not given in full),max response,[1],-10.5%
same,max response,[2],-9.32%
same,max response,[3],-12.1%
same,max response,[4],4.15%
same,outcome,[5],inactive
CC(C)(O)C1CCC2(C)CCCC(C)(O)C2C1 (stereo not given),max response,[1],-27.4%
same,max response,[2],2.93%
same,outcome,[3],inactive
same,max response,[4],8.99%
same,outcome,[5],inactive
CCC(=O)OCC(=O)[C@@]1(OC(=O)CC)[C@@H](C)C[C@H]2[C@@H]3CCC4=CC(=O)C=C[C@]4(C)[C@@]3(F)[C@@H](O)C[C@@]21C,max response,[1],-9.64%
same,max response,[2],-7.33%
same,max response,[3],-29.8%
same,outcome,[4],inactive
same,outcome,[5],inactive
Cc1cc(Cn2cnc3c2CC(C(=O)O)N(C(=O)C(c2ccccc2)c2ccccc2)C3)ccc1N(C)C (stereo not given),outcome,[1],inactive
same,max response,[2],-1.68%
same,outcome,[3],inactive
same,max response,[4],5.82%
same,max response,[5],1.33%
O=[N+]([O-])c1cc(Cl)ccc1S(=O)(=O)N1CCN(Cc2ccccc2)CC1,max response,[1],-3.5%
same,max response,[2],-21.3%
same,outcome,[3],inactive
same,max response,[4],-13.2%
same,outcome,[5],inactive
C[C@H]1CC[C@@]2(OC1)O[C@H]1CC3C4CC[C@H]5C[C@@H](O)CC[C@]5(C)C4CC(=O)[C@]3(C)[C@H]1[C@@H]2C (stereo not given in full),max response,[1],2.1%
same,max response,[2],-2.47%
same,outcome,[3],inactive
same,outcome,[4],inactive
same,max response,[5],3.42%
CC1(C)CC[C@]2(C(=O)O)CC[C@]3(C)C(=CCC4[C@@]5(C)C[C@@H](O)[C@H](O)[C@](C)(CO)C5CC[C@]43C)[C@@H]2[C@@H]1O (stereo not given in full),outcome,[1],inactive
same,Potency,[2],7.96 µM (active)
same,max response,[3],1.54%
same,max response,[4],-5.13%
same,outcome,[5],inactive
O=C(O)/C=C/c1ccc(O[C@@H]2O[C@H](CO)[C@@H](O)[C@H](O)[C@H]2O)cc1,outcome,[1],inactive
same,max response,[2],-0.219%
same,outcome,[3],inactive
same,outcome,[4],inactive
same,outcome,[5],inactive
C=CC(C)(O)CC/C=C(\C)C(=O)O[C@@H]1[C@@H](O)[C@H](OC(C)(C=C)CC/C=C(\C)C(=O)O)O[C@H](CO)[C@H]1OC(=O)/C(C)=C/CCC(C)(O)C=C (stereo not given in full),outcome,[1],inactive
same,max response,[2],-0.372%
same,max response,[3],-21.2%
same,outcome,[4],inactive
same,outcome,[5],inactive
CCOC(=O)c1ccc(NC2CCCCC2)c(N)c1,outcome,[1],inactive
same,max response,[2],-10.7%
same,max response,[3],-10.7%
same,max response,[4],-6.34%
same,outcome,[5],inactive
C=C1CCC2[C@](C)(CO)CCC[C@@]2(C)[C@@H]1CCC1=CCOC1=O (stereo not given in full),max response,[1],-10.5%
same,max response,[2],-0.138%
same,outcome,[3],inactive
same,max response,[4],5.6%
same,max response,[5],-5.66%
CCOC(=O)COc1ccc2c(c1)C[C@@H](NC[C@H](O)c1cccc(Cl)c1)CC2,outcome,[1],inactive
same,max response,[2],4.31%
same,outcome,[3],inactive
same,max response,[4],7.38%
same,max response,[5],1.73%
CSCC1OC(n2cnc3c(N)ncnc32)C(O)C1O (stereo not given),outcome,[1],inactive
same,outcome,[2],inactive
same,max response,[3],2.69%
same,outcome,[4],inactive
same,max response,[5],-0.346%
C=CC(C)(O)CC/C=C(\C)C1CC=C(C)C(=O)O1 (stereo not given),outcome,[1],inactive
same,max response,[2],-4.28%
same,outcome,[3],inactive
same,max response,[4],2.69%
same,outcome,[5],inactive
C/C=C/C1OC2=C(C(=O)OC2(C)O)C(O)C1O (stereo not given),max response,[1],-6.2%
same,max response,[2],-1.4%
same,max response,[3],2.04%
same,max response,[4],-1.78%
same,outcome,[5],inactive
Cn1nccc1-c1ccccc1Oc1ccc(S(=O)(=O)Nc2nccs2)cc1C#N,outcome,[1],inactive
same,outcome,[2],inactive
same,max response,[3],-17.4%
same,max response,[4],2.49%
same,max response,[5],0.589%
COC(=O)c1c(CC=C(C)C)c(OC2OC(CO)C(O)C(O)C2O)c2ccccc2c1OC1OC(CO)C(O)C(O)C1O (stereo not given),outcome,[1],inactive
same,max response,[2],-10.1%
same,outcome,[3],inactive
same,outcome,[4],inactive
same,outcome,[5],inactive
COc1cc(O)cc(C)c1C(=O)O[C@H]1[C@@H](O)[C@@H](n2ccc(=O)[nH]c2=O)O[C@@H]1CO,max response,[1],-0.148%
same,max response,[2],-4.61%
same,outcome,[3],inactive
same,max response,[4],-0.769%
same,outcome,[5],inactive
COC(=O)C(Cc1ccccc1)NC(=O)c1ccccc1 (stereo not given),max response,[1],-7.59%
same,max response,[2],-8.19%
same,outcome,[3],inactive
same,max response,[4],6.61%
same,max response,[5],-1.1%
Cc1cccc(-c2nn3c(c2-c2ccnc4ccc(C(N)=O)cc24)CCC3)n1,max response,[1],1.85%
same,max response,[2],3.73%
same,outcome,[3],inactive
same,outcome,[4],inactive
same,max response,[5],-5.67%
C=CC(C)(O)CCC1C(C)(O)CCC2C(C)(C)CCCC21C (stereo not given),max response,[1],-9.7%
same,max response,[2],-3.72%
same,max response,[3],3.9%
same,max response,[4],9.64%
same,outcome,[5],inactive
COCCCc1sc(-c2ccccc2)nc1C(=O)Nc1ccccc1-c1nc2cc(CN3CCCC3)cnc2s1,outcome,[1],inactive
same,max response,[2],-7.81%
same,outcome,[3],inactive
same,outcome,[4],inactive
same,outcome,[5],inactive
CC(C)C1NC(=O)C(CC2(O)c3ccccc3N3C(=O)C(Cc4ccccc4)NC32)NC1=O (stereo not given),outcome,[1],inactive
same,max response,[2],-4.45%
same,outcome,[3],inactive
same,outcome,[4],inactive
same,outcome,[5],inactive
COC(=O)c1cc(OC)cc(OC)c1C(=O)c1c(OC)cc2c(c1O)C1CCC(O)C(C)(O2)O1 (stereo not given),outcome,[1],inactive
same,max response,[2],0.585%
same,outcome,[3],inactive
same,outcome,[4],inactive
same,outcome,[5],inactive
COC1OC(O)C2(CCC3(O2)C(C)CC2OC(=O)C4(C)CCCC3(C)C24)C1O (stereo not given),outcome,[1],inactive
same,max response,[2],-1.02%
same,outcome,[3],inactive
same,max response,[4],-1.51%
same,max response,[5],1.38%
CN[C@H](CNC(=O)N1CCC[C@@H]([C@@H](OCCNC(=O)OC)c2cccc(Cl)c2)C1)C[C@H]1CCCOC1,max response,[1],-5.16%
same,max response,[2],0.31%
same,outcome,[3],inactive
same,max response,[4],1.87%
same,outcome,[5],inactive
CC(C)C1NC(=O)CNC(=O)C2CCCN2C(=O)C(Cc2c[nH]c3ccccc23)NC(=O)CNC(=O)C(Cc2ccc(O)cc2)NC(=O)CNC1=O (stereo not given) (cyclo(GVGYGWP); configuration not given here),max response,[1],-2.61%
same,max response,[2],3.25%
same,outcome,[3],inactive
same,outcome,[4],inactive
same,max response,[5],-0.317%
C[C@@H](NC(=O)c1cc(C(=O)N[C@@H](Cc2ccccc2)[C@H](O)CNC2CC2)cc(N(C)S(C)(=O)=O)c1)c1ccccc1,max response,[1],2.97%
same,max response,[2],-6.18%
same,outcome,[3],inactive
same,max response,[4],-1.48%
same,outcome,[5],inactive
C=CC(C)(O)CC/C=C(\C)COC1O[C@H](CO)[C@@H](O)[C@H](O)[C@H]1O (stereo not given in full),max response,[1],-13.2%
same,max response,[2],0.0631%
same,outcome,[3],inactive
same,max response,[4],1.01%
same,max response,[5],3.77%
NC(=O)C(O[C@@H]1O[C@H](CO[C@@H]2O[C@H](CO)[C@@H](O)[C@H](O)[C@H]2O)[C@@H](O)[C@H](O)[C@H]1O)c1ccccc1 (stereo not given in full),outcome,[1],inactive
same,max response,[2],-77.8%
same,outcome,[3],inactive
same,max response,[4],4.92%
same,max response,[5],4.15%
COc1ccc(CC(NC(C)=O)C(=O)O)cc1 (stereo not given),max response,[1],0.775%
same,max response,[2],-3.66%
same,outcome,[3],inactive
same,max response,[4],6.09%
same,max response,[5],1.53%
C/C(=C\C(=O)C(C)C1CCC2C3=C(CCC21C)C1(C)CCC(=O)C(C)(C)C1(O)CC3)C(C)(C)O (stereo not given),max response,[1],3.05%
same,max response,[2],-15.6%
same,max response,[3],1.49%
same,max response,[4],-3.74%
same,outcome,[5],inactive
CC(C)(O)/C=C/C(=O)[C@](C)(O)[C@H]1[C@H](O)C[C@@]2(C)[C@@H]3CC=C4[C@@H](C=C(O[C@@H]5O[C@H](CO)[C@@H](O)[C@H](O)[C@H]5O)C(=O)C4(C)C)[C@]3(C)C(=O)C[C@]12C,max response,[1],-3.34%
same,max response,[2],-7.75%
same,outcome,[3],inactive
same,max response,[4],0.874%
same,max response,[5],1.79%
CC(=O)O[C@H]1C[C@@]2(C)[C@@H](CC[C@H]3[C@@]4(C)C=CC(=O)[C@@H](C)[C@@H]4[C@H](OC(C)=O)C(=O)[C@@]32C)/C1=C(\CCC=C(C)C)C(=O)O,max response,[1],4.49%
same,max response,[2],-0.998%
same,outcome,[3],inactive
same,max response,[4],5.79%
same,max response,[5],-2.17%
